ELG1 genotoxic: genotoxicity induction in ELG1-luciferase HEK293T cells; HEK293T ELG1-luciferase reporter, luminescence, 16 h; Potency, µM (top dose mostly 46 µM), without a hit: top-dose activity change, positive = activation, usual class: activators; hit rate 1.3% among 330,000; AID 504466; note: % of control where 0% means no effect; nearly all actives have a fitted effect of over 60% in size
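After overnight (16 hr) compound treatment at 37 °C, ELG1-luciferase HEK293T cells were lysed with ONE-Glo; luminescence quantified 30 min later at room temperature.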
NPC1 promoter act: activators of NPC1 promoter | Huh7 NPC1 promoter luciferase reporter, 24 h | Potency, µM (top dose mostly 9.22 µM), without a hit: at the highest dose activation, most hits filed as activators | hit rate 2.4% among 320,000 | AID 485313; note: % of control where 0% means no effect; nearly all actives have a fitted effect of over 60% in size
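Readout is luciferase luminescence, reflecting NPC1 promoter activation in stably transfected Huh7 cells after 24 h compound exposure at 37 °C in reduced-serum medium with 10% FBS.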
Rab9 promoter act: activators of Rab9 promoter. Huh7 Rab9 promoter-luciferase reporter, luminescence, 24 h. Potency, µM (titrated, usually from 9.22 µM), without a hit: top-dose activation, negative = inhibition, actives largely listed as activators. hit rate 2.8% among 320,000. AID 485297; note: % of control where 0% means no effect; nearly all actives have a fitted effect of over 60% in size
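Cells were plated at 1500 per well in reduced-serum medium with 10% FBS and left 2 h. Compound in DMSO was then added for 24 h at 37 °C. Reporter signal was read by luminescence after 10 min with luciferase detection reagent.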
SMN2 splice enh: SMN2 splice variant enhancement. Potency, µM (highest dose often 46.1 µM), without a hit: top-dose activity change, positive = activation, actives largely listed as activators. AID 1458. HEK293 SMN2-luciferase splicing reporter, luminescence, 30-36 h. hit rate 2.8% among 210,000; note: % of control where 0% means no effect; nearly all actives have a fitted effect of over 55% in size
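HEK293 cells carry an SMN2 […]–luciferase reporter in which exon 7 inclusion puts luciferase in frame. Cells were plated 10-12 h before compound addition, then incubated 30-36 h at 37C. ONE-Glo luminescence was read; sodium butyrate at 4.5 mM final served as control.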
FLuc modulator: inhibits or activates purified firefly luciferase, miR-21 counter-screen | P08659 | purified FLuc, Km substrates, luminescence inhibition | Potency, µM (highest dose often 57.5 µM), for the others: top-dose activity change, negative = inhibition, usual class: inhibitors | hit rate 6.9% among 360,000 | AID 588342;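 note: plate controls were vehicle for no effect and reference inhibitor for full effect; nearly all actives have a fitted effect of over 55% in size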
Target sequence (P08659 whole entry, looked up): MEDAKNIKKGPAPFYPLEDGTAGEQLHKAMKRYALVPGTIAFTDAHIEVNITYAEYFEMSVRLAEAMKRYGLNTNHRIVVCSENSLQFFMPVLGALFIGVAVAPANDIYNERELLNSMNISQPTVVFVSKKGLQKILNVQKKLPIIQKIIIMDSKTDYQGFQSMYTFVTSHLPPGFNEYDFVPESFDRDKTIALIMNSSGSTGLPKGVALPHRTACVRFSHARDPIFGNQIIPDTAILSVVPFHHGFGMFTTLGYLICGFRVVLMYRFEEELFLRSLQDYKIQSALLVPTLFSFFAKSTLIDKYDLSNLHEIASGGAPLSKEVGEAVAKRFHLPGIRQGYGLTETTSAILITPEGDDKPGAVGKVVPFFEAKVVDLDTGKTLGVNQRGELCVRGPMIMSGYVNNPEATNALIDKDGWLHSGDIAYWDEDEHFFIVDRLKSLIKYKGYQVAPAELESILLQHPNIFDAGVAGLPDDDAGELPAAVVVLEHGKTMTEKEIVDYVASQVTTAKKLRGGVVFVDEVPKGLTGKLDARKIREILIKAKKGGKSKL
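Biochemical qHTS of compounds, final roughly 60 µM downward over six points, against 10 nM purified firefly luciferase using Km concentrations of substrates (10 uM D-luciferin, 10 uM ATP) in Tris acetate pH 7.5 buffer; luminescence output.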
The depositor's hits bear a star; ? = inconclusive; · = not tested or not shown; [ ] = dose if it differs, or a comment. This is a sample that favours compounds with a hit; in the whole collection about 7.5% have one here. Calls come from the whole dose curve; as a rule, active = well fitted curve in the direction sought with a large enough effect; inconclusive = small, poorly fitted or top-dose-only effect, or another doubt; inactive = no such curve, though single readings can be large; an effect the other way counts as inactive or inconclusive. Potency is the fitted concentration of half-maximal effect.

SMILES	ELG1 genotoxic	NPC1 promoter act	Rab9 promoter act	SMN2 splice enh	FLuc modulator
O=C(COC(=O)c1ccccc1-n1cnnn1)c1ccccc1	11%	8%	9%	·	19µM*
CCOC(=O)N/N=C/c1ccccc1F	28%	2.5µM*	2.8µM*	?	?
COc1ccc(NC(=O)CC(c2ccc(F)cc2)c2ccc(OC)cc2)cc1 (stereo not given)	-2%	-4%	-6%	-18%	0%
O=[N+]([O-])c1cc(/C=N/N2CCCCC2)ccc1Cl	?	16%	?	?	?
COc1cc(OC)c(OC)cc1/C=C1\CCC(C2CCCC2)C1=O (stereo not given)	-14%	-2%	1%	-24%	-13%
CCCCNC(=S)N(CCN(C)C)Cc1cc2cc3c(cc2[nH]c1=O)OCCO3	2%	-2%	-5%	·	-2%
O=C(N/N=C/c1ccccc1Cl)c1[nH]c2ccc(Br)cc2c1-c1ccccc1	?	-16%	-19%	-52%	2%
O=C(Nc1ccc2[nH]ncc2c1)c1ccc(F)cc1	?	2.8µM*	2.2µM*	·	8.5µM*
COc1ccc(O)c(C(=O)CC(=O)c2ccccc2C)c1	?	?	3.2µM*	·	?
Clc1c(-c2nnc3n2CCC3)sc2ccccc12	23%	-1%	2%	8%	21µM*
COc1ccc(NC(=O)/C=C/c2ccccc2)cn1	?	3.5µM*	2.5µM*	10%[1.84 µM]	8.5µM*
CC12CN3CC(C)(CN(C1)C3c1c[nH]c3ccccc13)C2=O (stereo not given)	-2%	-4%	0%	4%	0%
Cc1csc(NC(=O)/C=C/c2ccc(C)o2)n1	18%	15%	27%	20µM*	11µM*
Cc1ccc(F)c(NC(=O)/C(C#N)=C(\O)c2ccc(C(C)(C)C)cc2)c1	6%	8%	5%	?	12µM*
COc1cccc(N2CCN(C(=O)c3ccc(CSc4nc5ccncc5[nH]4)cc3)CC2)c1	-2%	-5%	-10%	-55%	-1%
CC1CC(C)(C)CC2(C1)NC(=O)N(CC(=O)Nc1cc([N+](=O)[O-])ccc1F)C2=O (stereo not given)	-3%	0%	0%	·	0%
CCCC(=O)Nc1nc2ccc(C(=O)OCC)cc2s1	10µM*	0.63µM*	?	18µM*	?
Cc1c(C(=O)Nc2ccc3c(c2)OCO3)oc2ccccc12	2.6µM*	2µM*	2.2µM*	·	1.9µM*
Cc1ccc2c(c1)-c1c(c(C(=O)N3CCN(c4cc(Cl)ccc4C)CC3)nn1C)CS2	·	·	·	·	2%
Cc1ccc(/C=C2\CCC(C3CCCC3)C2=O)cc1 (stereo not given)	9.2µM*	3.2µM*	3.5µM*	22µM*	0.48µM*
Cc1nn(-c2ccc(F)cc2)c(Cl)c1/C=N/NC(=O)c1cccs1	17%	?	2µM*	?	?
O=C1NC2(CCCCC2)C(=O)N1/N=C/c1ccc(O)cc1O	-2%	0%	0%	-4%	17µM*
O=C(Nc1cccc(NC(=O)c2cccs2)c1)c1ccc2c(c1)OCCO2	2%	23%	30%	·	7.6µM*
Oc1ccccc1-c1cc(-c2ccco2)[nH]n1	5.8µM*	-2%	15%	?	9.5µM*
O=C(NCc1ccccc1)c1ccc(-c2ccccc2C(F)(F)F)o1	8%	-3%	4%	-2%	?
SMILES	ELG1 genotoxic	NPC1 promoter act	Rab9 promoter act	SMN2 splice enh	FLuc modulator
Cc1ccc(Cl)cc1NC(=O)COCc1cc(-c2ccco2)on1	·	·	·	·	-15%
C=CCNc1nc(Cl)nc(NCc2ccco2)n1	4%	-3%	-4%	·	-1%
CCOC(=O)c1csc(-c2ccc3c(c2)CCO3)n1	?	3.5µM*	2.2µM*	·	4.8µM*
CC(=O)Nc1ccccc1OCC(=O)c1ccc2c(c1)OCO2	?	3.5µM*	3.2µM*	·	-8%
C/C(=N/NC(=O)c1ccc(Br)o1)c1cccc(NC(=O)c2ccc(C)o2)c1	-2%	1%	13%	13%	11µM*
O=C1CCCCC1C(=O)c1cn(-c2ccc(Cl)c(Cl)c2)nn1 (stereo not given)	?	11%	24%	14µM*	0.85µM*
